Source: PubChem BioAssay
For some assays here: Entries with a potency or affinity are not part of this list. Active and inactive are the calls of the source. Unless noted, how the calls were made is not given here.

Assays:
[1] = antimalarial activity against Dd2 strain (AID 2302;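 active means growth inhibition above 50% at the single 2 µM test dose, taken to imply half-maximal potency below 2 µM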;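 further: 0% = DMSO untreated growth and 100% = chloroquine plus artemisinin killed control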); conditions: P. falciparum Dd2 in RBCs, LDH growth readout, 72 h; at 2 µM; hits give high values
[2] = HepG2 cytotoxicity, primary screen, cytotoxicity control for P. falciparum antimalarial project, cell-based, ATP luminescence (AID 2303;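 active means inhibition above 50%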;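 further: 0% = DMSO wells and 100% = digitonin-killed cells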); conditions: HepG2 viability, 24-48 h, at 10 µM, hits give high values
[3] = target: L-lactate dehydrogenase (Plasmodium falciparum (isolate CDC / Honduras)) (UniProt Q27743); assay: PfLDH activity inhibition – cell lysate, 3D7 strain, counter-screen for P. falciparum growth inhibition project (AID 2304);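 further: 0% = vehicle and 100% = reference inhibitor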; conditions: P. falciparum 3D7 crude extract, LDH APAD/NBT absorbance; at 2 µM; hits give high values
L-lactate dehydrogenase (Plasmodium falciparum (isolate CDC / Honduras)), sequence (Q27743 whole entry, looked up): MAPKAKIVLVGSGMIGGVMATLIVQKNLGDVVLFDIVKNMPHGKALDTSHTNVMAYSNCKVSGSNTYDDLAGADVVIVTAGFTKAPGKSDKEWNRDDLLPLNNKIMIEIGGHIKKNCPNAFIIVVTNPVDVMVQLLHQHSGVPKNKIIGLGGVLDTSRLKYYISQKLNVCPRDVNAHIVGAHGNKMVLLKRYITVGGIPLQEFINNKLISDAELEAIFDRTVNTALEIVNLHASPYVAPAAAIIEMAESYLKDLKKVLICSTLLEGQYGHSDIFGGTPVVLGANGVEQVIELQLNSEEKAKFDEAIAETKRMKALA

[4] = inhibition of 3D7 malaria parasite growth – strain 3D7 (AID 2306);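 further: 0% = DMSO wells and 100% = chloroquine plus artemisinin control wells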; conditions: P. falciparum 3D7 erythrocytic growth, LDH absorbance, 72 h; at 2 µM; hits give high values
[5] = target: Calcium-dependent protein kinase 1 (Plasmodium falciparum (isolate 3D7)) (UniProt P62344); assay: PfCDPK1 kinase inhibitors, biochemical, TCAMS library (AID 1159585; cut-off not given, nearly all actives have IC50 up to about 0.98 µM;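 further: inhibitors leave more ATP so luminescence rises with inhibition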); conditions: recombinant PfCDPK1, Kinase-Glo ATP depletion luminescence
Calcium-dependent protein kinase 1 (Plasmodium falciparum (isolate 3D7)), sequence (P62344 whole entry, looked up): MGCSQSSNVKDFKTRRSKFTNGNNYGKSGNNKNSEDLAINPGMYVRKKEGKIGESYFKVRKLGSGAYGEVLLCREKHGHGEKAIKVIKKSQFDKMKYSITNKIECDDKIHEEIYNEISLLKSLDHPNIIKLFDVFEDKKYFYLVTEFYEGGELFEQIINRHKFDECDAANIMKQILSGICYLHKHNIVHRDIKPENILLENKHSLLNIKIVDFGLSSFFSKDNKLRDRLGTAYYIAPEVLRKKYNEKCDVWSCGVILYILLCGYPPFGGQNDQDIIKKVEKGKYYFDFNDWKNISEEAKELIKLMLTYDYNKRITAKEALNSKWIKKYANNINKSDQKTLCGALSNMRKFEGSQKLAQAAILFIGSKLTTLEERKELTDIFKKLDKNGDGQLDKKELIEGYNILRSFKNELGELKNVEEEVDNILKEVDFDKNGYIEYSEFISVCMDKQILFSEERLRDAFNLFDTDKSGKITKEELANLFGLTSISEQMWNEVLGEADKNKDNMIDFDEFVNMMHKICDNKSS

[6] = target: Plasmodium falciparum protein kinase 6 (PK6, PF3D7_1337100) (UniProt Q8IDW1); assay: PfPK6 kinase inhibitors, biochemical, TCAMS library (AID 1159586); conditions: recombinant PfPK6, Kinase-Glo ATP depletion luminescence
Plasmodium falciparum protein kinase 6 (PK6, PF3D7_1337100), sequence (Q8IDW1 1-305): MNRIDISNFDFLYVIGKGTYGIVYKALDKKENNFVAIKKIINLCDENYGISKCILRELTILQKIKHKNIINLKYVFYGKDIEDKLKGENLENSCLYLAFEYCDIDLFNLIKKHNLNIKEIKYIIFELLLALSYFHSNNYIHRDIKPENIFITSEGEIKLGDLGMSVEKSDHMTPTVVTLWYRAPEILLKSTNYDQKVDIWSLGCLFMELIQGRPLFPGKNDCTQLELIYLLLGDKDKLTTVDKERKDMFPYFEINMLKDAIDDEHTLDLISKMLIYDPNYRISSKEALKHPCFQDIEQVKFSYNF

[7] = target: Protein kinase 7 (PK7), Plasmodium falciparum 3D7 (PF3D7_0213400) (UniProt Q7YTF7); assay: inhibition of Plasmodium PK7 catalytic activity – biochemical, TCAMS antimalarial set, Kinase-Glo luminescence (AID 1159587); conditions: recombinant PfPK7, Kinase-Glo ATP depletion luminescence
Protein kinase 7 (PK7), Plasmodium falciparum 3D7 (PF3D7_0213400), sequence (Q7YTF7 1-343): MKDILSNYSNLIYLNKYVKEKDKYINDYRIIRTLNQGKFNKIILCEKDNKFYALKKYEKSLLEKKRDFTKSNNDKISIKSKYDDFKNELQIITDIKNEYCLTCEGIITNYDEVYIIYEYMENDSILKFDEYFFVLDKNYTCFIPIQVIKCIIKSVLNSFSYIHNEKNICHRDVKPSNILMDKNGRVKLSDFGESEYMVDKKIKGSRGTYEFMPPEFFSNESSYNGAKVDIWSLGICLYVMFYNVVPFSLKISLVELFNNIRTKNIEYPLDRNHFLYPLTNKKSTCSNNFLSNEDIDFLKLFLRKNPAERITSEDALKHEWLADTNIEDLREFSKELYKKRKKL

[8] = target: Calcium-dependent protein kinase 4 (Plasmodium falciparum (isolate 3D7)) (UniProt Q8IBS5); assay: PfCDPK4 kinase inhibitors, biochemical, TCAMS library (AID 1159588; cut-off not given, nearly all actives have IC50 up to about 0.91 µM); conditions: recombinant PfCDPK4, Kinase-Glo ATP depletion luminescence
Calcium-dependent protein kinase 4 (Plasmodium falciparum (isolate 3D7)), sequence (Q8IBS5 whole entry, looked up): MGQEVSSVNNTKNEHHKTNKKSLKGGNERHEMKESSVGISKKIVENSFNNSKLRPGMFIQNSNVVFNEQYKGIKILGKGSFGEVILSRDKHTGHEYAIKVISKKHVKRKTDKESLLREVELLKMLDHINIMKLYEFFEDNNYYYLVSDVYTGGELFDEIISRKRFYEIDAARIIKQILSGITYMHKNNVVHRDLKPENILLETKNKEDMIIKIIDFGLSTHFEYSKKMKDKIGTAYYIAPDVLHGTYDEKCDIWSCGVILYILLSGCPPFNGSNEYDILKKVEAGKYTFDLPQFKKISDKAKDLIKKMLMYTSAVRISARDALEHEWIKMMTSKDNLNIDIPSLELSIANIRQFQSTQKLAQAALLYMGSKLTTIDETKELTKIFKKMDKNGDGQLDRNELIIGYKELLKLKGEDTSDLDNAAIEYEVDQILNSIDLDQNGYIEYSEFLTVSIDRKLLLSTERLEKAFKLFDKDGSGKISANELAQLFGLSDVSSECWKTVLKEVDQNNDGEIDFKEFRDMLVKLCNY

Cc1cc(-c2cc3nc4c(c(=O)n3[nH]2)CCCC4)c(C)o1
active: growth inhibition [1] 82% | growth inhibition [4] 94%
inactive: inhibition [2] 4% | inhibition [3] -4% | outcome [5] | outcome [6] | outcome [7] | outcome [8]

O=C1COc2ccc3ccccc3c21
inactive: growth inhibition [1] 3% | inhibition [2] -3% | inhibition [3] 6% | outcome [5] | outcome [6] | outcome [7] | outcome [8]
active: growth inhibition [4] 99%

COc1ccc(N2CCN(CCCOc3ccc(NC(=O)c4cc(Cl)cc(Cl)c4)cc3)CC2)c(OC)c1
active: growth inhibition [4] 100%
inactive: growth inhibition [1] 41% | inhibition [2] 38% | inhibition [3] 2% | outcome [5] | outcome [6] | outcome [7] | outcome [8]

COc1cccc(C(=O)Nc2ccc(Oc3ccc(Cl)cc3)cc2)c1
active: growth inhibition [4] 92%
inactive: growth inhibition [1] -2% | inhibition [2] 33% | inhibition [3] -5% | outcome [5] | outcome [6] | outcome [7] | outcome [8]

Cc1[nH]nc2ccc(-c3cc(OC[C@@H](N)Cc4ccccc4)cnc3-c3ccc(OCc4cccc(F)c4)cc3)cc12
inactive: inhibition [3] -5% | outcome [5] | outcome [6] | outcome [7] | outcome [8]
active: growth inhibition [1] 59% | inhibition [2] 97% | growth inhibition [4] 98%

CC(C)Oc1cc2c(cc1NS(=O)(=O)c1ccc(-c3ccc(Cl)cc3)cc1)CCN(C)CC2
active: growth inhibition [1] 65% | inhibition [2] 100% | growth inhibition [4] 99%
inactive: inhibition [3] -3% | outcome [5] | outcome [6] | outcome [7] | outcome [8]

CSCCCN1CCC(O)(c2ccc3oc(C(=O)Nc4ccc5sc(C)nc5c4)cc3c2)CC1
active: growth inhibition [1] 69% | growth inhibition [4] 101%
inactive: inhibition [2] 10% | inhibition [3] 4% | outcome [5] | outcome [6] | outcome [7] | outcome [8]

CC(C)N1CCC(N(Cc2ccc(-c3ccc(C(F)(F)F)cc3)cc2)C(=O)Cn2c(SCc3cccc(F)c3F)cc(=O)c3c2CCC3)CC1
active: growth inhibition [4] 88%
inactive: growth inhibition [1] 42% | inhibition [2] 44% | inhibition [3] -6% | outcome [5] | outcome [6] | outcome [7] | outcome [8]

O=C(c1c(-c2[nH]c3ccccc3c2C(=O)C(F)(F)F)[nH]c2ccccc12)C(F)(F)F
active: growth inhibition [1] 99% | growth inhibition [4] 97%
inactive: inhibition [2] 18% | inhibition [3] 3% | outcome [5] | outcome [6] | outcome [7] | outcome [8]

O=C(CCNc1ccnc(NCCc2ccc(F)cc2)n1)Nc1ccccc1
active: growth inhibition [4] 95%
inactive: growth inhibition [1] 10% | inhibition [2] 9% | inhibition [3] -4% | outcome [5] | outcome [6] | outcome [7] | outcome [8]

CCCCCCN=C(N)c1ccc(OCCCCCOc2ccc(C(N)=NCCCCCC)cc2)cc1
active: growth inhibition [1] 98% | inhibition [2] 55% | growth inhibition [4] 97%
inactive: inhibition [3] -8% | outcome [5] | outcome [6] | outcome [7] | outcome [8]

Cc1cc2c(/C=C/C(=O)NC3CCC(CCN4CCc5ccc(C#N)cc5CC4)CC3)cccc2[nH]1 (stereo unspecified)
inactive: growth inhibition [1] 39% | inhibition [2] 16% | inhibition [3] 1% | outcome [5] | outcome [6] | outcome [7] | outcome [8]
active: growth inhibition [4] 95%

CN(C)CCN(Cc1ccccc1)c1ccc([N+](=O)[O-])cc1C(F)(F)F
active: growth inhibition [1] 89% | growth inhibition [4] 96%
inactive: inhibition [2] 40% | inhibition [3] -8% | outcome [5] | outcome [6] | outcome [7] | outcome [8]

O=C(/C=C/c1ccc(Cl)c(Cl)c1)NCCCCCN1CCC(NC(=O)Nc2ccc(Br)cc2)CC1
active: growth inhibition [4] 101%
inactive: growth inhibition [1] 7% | inhibition [2] 36% | inhibition [3] -3% | outcome [5] | outcome [6] | outcome [7] | outcome [8]

CC(C)N1CCC(N(Cc2ccc(-c3ccc(C(F)(F)F)cc3)cc2)C(=O)Cn2c(SCc3cccc(F)c3F)cc(=O)c3ccccc32)CC1
inactive: inhibition [3] 1% | outcome [5] | outcome [6] | outcome [7] | outcome [8]
active: growth inhibition [1] 77% | inhibition [2] 52% | growth inhibition [4] 100%

Cc1c(CNCCCNc2nc3ccccc3[nH]2)[nH]c2cc(Cl)cc(Cl)c12
inactive: growth inhibition [1] -1% | inhibition [3] -6% | outcome [5] | outcome [6] | outcome [7] | outcome [8]
active: inhibition [2] 59% | growth inhibition [4] 101%

Nc1nc(N)c2c3c(cnc2n1)CCCC3
active: inhibition [2] 61% | growth inhibition [4] 95%
inactive: growth inhibition [1] -4% | inhibition [3] -4% | outcome [5] | outcome [6] | outcome [7] | outcome [8]

O=C(c1ccc(F)cc1)N1CCOC(CCN2CCC(c3ccccc3)CC2)(c2ccc(Cl)c(Cl)c2)C1 (stereo unspecified)
inactive: inhibition [2] 29% | inhibition [3] -6% | outcome [5] | outcome [6] | outcome [7] | outcome [8]
active: growth inhibition [1] 84% | growth inhibition [4] 88%

COc1ccc(CNC2CCN(C)CC2)cc1-c1ccc(S(=O)(=O)NCCc2ccccn2)c(C)c1
inactive: inhibition [2] 7% | inhibition [3] -2% | outcome [5] | outcome [6] | outcome [7] | outcome [8]
active: growth inhibition [1] 91% | growth inhibition [4] 96%

Cc1[nH]c2c(NCc3ccc(F)cc3)nccc2c1C
active: inhibition [2] 63% | growth inhibition [4] 83%
inactive: growth inhibition [1] -3% | inhibition [3] -3% | outcome [5] | outcome [6] | outcome [7] | outcome [8]

CN1CCC(NCc2cccc(-c3ccc(S(=O)(=O)NCc4ccccc4)cc3)c2)CC1
active: growth inhibition [1] 93% | inhibition [2] 61% | growth inhibition [4] 100%
inactive: inhibition [3] 0% | outcome [5] | outcome [6] | outcome [7] | outcome [8]

CCCN(CCC)CCCCC(C)Nc1c2ccc(Cl)cc2nc2ccc(OC)cc12 (stereo unspecified)
inactive: inhibition [2] 42% | inhibition [3] -2% | outcome [5] | outcome [6] | outcome [7] | outcome [8]
active: growth inhibition [1] 100% | growth inhibition [4] 102%

O=C(Nc1ccccc1)c1ccc(-c2cc3ccncc3cc2OC2CCNCC2)s1
inactive: growth inhibition [1] 8% | inhibition [2] -1% | inhibition [3] -2% | outcome [5] | outcome [6] | outcome [7] | outcome [8]
active: growth inhibition [4] 100%

Cc1cccc2[nH]c(-c3ccc(-c4ccc(NC(=O)Nc5ccc(Cl)c(Cl)c5)cc4)cc3)nc12
inactive: inhibition [2] 37% | inhibition [3] 0% | outcome [5] | outcome [6] | outcome [7] | outcome [8]
active: growth inhibition [1] 100% | growth inhibition [4] 101%

Cc1[nH]c(C)c(-c2ccc(CCc3ccc(F)cc3F)cc2)c(=O)c1Br
inactive: inhibition [2] -5% | inhibition [3] -3% | outcome [5] | outcome [6] | outcome [7] | outcome [8]
active: growth inhibition [1] 98% | growth inhibition [4] 97%

Cc1ccc(C2=NNC3(S2)C(=O)N(C)c2ccccc23)cc1 (stereo unspecified)
active: growth inhibition [4] 82%
inactive: growth inhibition [1] 12% | inhibition [2] 36% | inhibition [3] 5% | outcome [5] | outcome [6] | outcome [7] | outcome [8]

COc1cc2nc(SCCCC#N)n(C3CCCCCC3)c(=N)c2cc1OC
inactive: growth inhibition [1] 9% | inhibition [2] 0% | inhibition [3] 0% | outcome [5] | outcome [6] | outcome [7] | outcome [8]
active: growth inhibition [4] 89%

CC(C)CCCC(C)(C)NC[C@@H](O)[C@H](Cc1ccccc1)NC(=O)c1cccc(OCC2CC2)c1
inactive: inhibition [3] 3% | outcome [5] | outcome [6] | outcome [7] | outcome [8]
active: growth inhibition [1] 91% | inhibition [2] 99% | growth inhibition [4] 96%

CC(C)c1ccc(NC(=O)NC2CCN(CCCCCNC(=O)/C=C/c3ccc(Cl)c(Cl)c3)CC2)cc1
inactive: growth inhibition [1] 19% | inhibition [2] -5% | inhibition [3] -2% | outcome [5] | outcome [6] | outcome [7] | outcome [8]
active: growth inhibition [4] 100%

Cc1c(F)cc(C(=O)NC2CC2)cc1-c1ccc2c(cnn2S(=O)(=O)c2ccc(Cl)s2)c1
inactive: inhibition [2] 24% | inhibition [3] -4% | outcome [5] | outcome [6] | outcome [7] | outcome [8]
active: growth inhibition [1] 50% | growth inhibition [4] 81%

FC(F)(F)c1ccc2nc(-c3ccc(-c4ccc(CN5CCN(c6ccncc6)CC5)cc4)cc3)[nH]c2c1
active: growth inhibition [1] 99% | inhibition [2] 91% | growth inhibition [4] 101%
inactive: inhibition [3] 6% | outcome [5] | outcome [6] | outcome [7] | outcome [8]

O=c1cc(NCCCNCc2ccc(C(F)(F)F)s2)[nH]c2ccccc12
active: growth inhibition [1] 68% | growth inhibition [4] 99%
inactive: inhibition [2] -11% | inhibition [3] 2% | outcome [5] | outcome [6] | outcome [7] | outcome [8]

COc1ccccc1-c1cccc(CNC2CCN(CC3Cn4c(=O)ccc5ccc(F)c3c54)CC2)c1 (stereo unspecified)
active: growth inhibition [4] 91%
inactive: growth inhibition [1] -1% | inhibition [2] 30% | inhibition [3] 3% | outcome [5] | outcome [6] | outcome [7] | outcome [8]

Cc1c(N)ccc2[nH]c(-c3ccc(N)cc3)nc12
active: growth inhibition [4] 97%
inactive: growth inhibition [1] 40% | inhibition [2] 0% | inhibition [3] 0% | outcome [5] | outcome [6] | outcome [7] | outcome [8]

COc1cccc(C(=O)NC(NC(=S)Nc2ccc(OC)cc2[N+](=O)[O-])C(Cl)(Cl)Cl)c1 (stereo unspecified)
active: growth inhibition [4] 99%
inactive: growth inhibition [1] 49% | inhibition [2] 9% | inhibition [3] -2% | outcome [5] | outcome [6] | outcome [7] | outcome [8]

CCCCCN1CCC(NS(=O)(=O)c2ccc(C(=O)Nc3cccc(C(F)(F)F)c3)cc2)C1 (stereo unspecified)
inactive: growth inhibition [1] 0% | inhibition [2] 14% | inhibition [3] -9% | outcome [5] | outcome [6] | outcome [7] | outcome [8]
active: growth inhibition [4] 94%

CO/C(=C/C=C/c1cc2cc(Cl)c(Cl)cc2[nH]1)C(=O)NC1CC(C)(C)N(C)C(C)(C)C1
active: growth inhibition [1] 85% | inhibition [2] 58% | growth inhibition [4] 99%
inactive: inhibition [3] -12% | outcome [5] | outcome [6] | outcome [7] | outcome [8]
